SKKanGAS inh: S. pyogenes SKKanGAS growth inhibitors in kanamycin, primary screen, streptokinase expression inhibitor project, SKKanGAS strain, BacTiter-Glo luminescence. 6 h. inhibition, % at 7.5 µM. 300,000 compounds, 1.3% hits. AID 1662, 2009;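 active means mean replicate score, as percent of positive control median, at least 50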;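 further: strain carries kanamycin resistance gene driven by streptokinase promoter and grows in 40 µg/ml kanamycin; loss of luminescence reflects streptokinase promoter inhibition or plain growth inhibition; 0% = median of DMSO wells and 100% = positive control at its reference dose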
Calb FLC: C. albicans growth inhibition with fluconazole, primary screen, CaCi-2 strain, Alamar Blue fluorescence. C. albicans CaCi-2 (fluconazole-resistant clinical isolate) + fluconazole, 48 h. growth inhibition, % (no concentration beside the values). 300,000 compounds, 0.57% hits. AID 1979, 2009;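 active means growth inhibition above about 58% in most replicates, limit read from the data, passing the limit was not always enough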;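 further: all wells also contain fluconazole at 8 µg/ml as a sub-toxic cotreatment; 0% = median of DMSO wells and 100% = median of geldanamycin control wells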
MPTP inh: mitochondrial permeability transition pore inhibitors, primary screen, biochemical, isolated mouse mitochondria, absorbance. Ca2+ swelling absorbance, 30 min. inhibition, % at 10 µM. 360,000 compounds, 1.4% hits. AID 602449, 2012;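 active means inhibition of 50% or more, scaled per plate between neutral and stimulator controls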;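 further: 0% = DMSO wells given calcium and 100% = 1 mM EGTA wells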
Mdm2 MdmX PPI: inhibitors of human Mdm2-MdmX association, primary screen, cell-based, luminescence, split luciferase, SaOS-2, uHTS | Protein Mdm4 (Homo sapiens) + E3 ubiquitin-protein ligase Mdm2 (Homo sapiens), … | SaOS-2 split-luciferase Mdm2/MdmX complementation | inhibition, % at 8 µM | 330,000 compounds, 3% hits;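 active means inhibition of at least 50% at 8 µM in the primary screen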
Target sequence (O15151 whole entry, looked up): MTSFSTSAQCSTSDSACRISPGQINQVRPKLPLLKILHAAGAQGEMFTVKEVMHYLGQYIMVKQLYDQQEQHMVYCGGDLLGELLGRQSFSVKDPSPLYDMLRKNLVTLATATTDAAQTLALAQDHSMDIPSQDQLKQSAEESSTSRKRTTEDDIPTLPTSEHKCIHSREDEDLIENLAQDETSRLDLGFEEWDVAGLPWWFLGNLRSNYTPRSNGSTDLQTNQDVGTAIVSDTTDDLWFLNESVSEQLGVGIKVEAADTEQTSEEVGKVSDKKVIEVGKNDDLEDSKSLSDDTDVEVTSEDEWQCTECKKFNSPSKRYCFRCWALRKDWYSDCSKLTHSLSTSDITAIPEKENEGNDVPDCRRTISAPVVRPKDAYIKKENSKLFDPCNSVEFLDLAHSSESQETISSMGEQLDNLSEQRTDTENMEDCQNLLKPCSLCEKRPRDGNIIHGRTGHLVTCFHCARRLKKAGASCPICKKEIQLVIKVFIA
Target sequence (Q00987 whole entry, looked up): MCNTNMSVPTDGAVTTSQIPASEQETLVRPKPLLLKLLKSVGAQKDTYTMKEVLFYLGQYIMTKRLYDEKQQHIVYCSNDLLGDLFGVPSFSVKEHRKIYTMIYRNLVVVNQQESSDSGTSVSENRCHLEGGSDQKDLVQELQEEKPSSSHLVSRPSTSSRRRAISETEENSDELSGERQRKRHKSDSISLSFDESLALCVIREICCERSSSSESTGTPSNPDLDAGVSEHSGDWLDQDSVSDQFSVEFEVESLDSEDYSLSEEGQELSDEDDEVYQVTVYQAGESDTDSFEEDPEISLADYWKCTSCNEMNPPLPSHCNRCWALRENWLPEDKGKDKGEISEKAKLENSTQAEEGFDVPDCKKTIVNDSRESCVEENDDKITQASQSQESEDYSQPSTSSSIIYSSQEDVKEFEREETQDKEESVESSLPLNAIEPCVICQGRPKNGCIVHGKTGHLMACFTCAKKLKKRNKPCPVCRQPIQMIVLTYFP
Beta cell apopt: inhibitors of cytokine-induced beta cell apoptosis, primary screen, luminescence; INS-1E cytokine-induced death, ATP luminescence, 48 h; percent of positive-control rescue, neutral wells zero; protection from apoptosis, % (test concentration not listed); 300,000 compounds, 0.8% hits; AID 435005, 2010;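 active means Every replicate reaches about 75%, or at least half do and their mean reaches it too, limit read from the data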;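 further: 0% = cytokine-treated negative control wells and 100% = positive control rescue; higher means more ATP so stronger rescue from cytokine killing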
CSC inhib: cancer stem cell viability inhibitors, primary screen, luminescence; cancer stem cell-like cells viability; inhibition, % at 7.5 µM; 300,000 compounds, 1.1% hits; AID 2717, 2010; in the data active means inhibition above about 75%; tested in HMLE shEcad cells
Mdm2 MdmX conf: Mdm2-MdmX complex disruptors, retested hits, confirmation, luminescence, single concentration | shares compounds with Mdm2 MdmX PPI | Mdm2-MdmX binding, luminescent assay | inhibition, % at 8 µM | 10,000 compounds, 55% hits | AID 489028, 2010; in the data active means inhibition above about 40%
FLuc counter: full-length luciferase signal inhibition, confirmation, counter-screen for Mdm2/MdmX interaction inhibitor project, cell-based, single concentration, SaOS-2 | shares compounds with Mdm2 MdmX PPI | SaOS-2 full-length luciferase counterscreen, luminescence | inhibition, % at 8 µM | 6,200 compounds, 77% hits | AID 504607, 2011;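 active means mean inhibition at 8 µM reaching about 37%, which flags the compound as non-specific, limit read from the data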;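 further: p53-null SaOS-2 cells with luciferase driven by a doxycycline-inducible promoter; compound on cells about two nights before reading with doxycycline added after day one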
An asterisk follows results filed as active; x = no result shown. Shown are actives, neighbours in structure and some others; about 5.4% of the full set was active somewhere.

SMILES	SKKanGAS inh	Calb FLC	MPTP inh	Mdm2 MdmX PPI	Beta cell apopt	CSC inhib	Mdm2 MdmX conf	FLuc counter
CCN(CC(O)COc1ccc(OCC(O)CN(CC)C2CCCCC2)cc1)C1CCCCC1 (stereo unspecified)	1	3	6	69*	3	8	12	x
Cn1cc(SCC(=O)Nc2nc3ccccc3s2)c2ccccc21	7	-7	1	78*	-26	-6	67*	62*
COc1ccc2oc(C(=O)OCC(=O)NC3CCCC3)c(C)c2c1	47	5	0	12	x	-8	x	x
CN(CCOc1ccc(Cl)cc1)CC(=O)Nc1ccc(OC(F)(F)F)cc1	6	-16	1	22	-1	13	x	x
COc1ccc(CNCC(O)(c2ccccc2)c2ccc(Cl)cc2)cc1 (stereo unspecified)	3	-20	11	50*	8	10	4	x
CCC(=O)Nc1cccc(C2=NOC3(C2)C[C@@H](C(N)=O)N(C(=O)C(c2ccccc2)c2ccccc2)C3)c1 (stereo partly specified)	14	5	-2	15	0	10	x	x
O=C(C1CC1)N1N=C(c2ccncc2)CC1(O)C(F)(F)F (stereo unspecified)	-3	-9	0	27	-6	-6	x	x
CC1CCCC(NC(=O)C2CC(=O)N(Cc3ccccc3)C2)C1C (stereo unspecified)	3	0	-2	-1	-2	-23	x	x
Cc1c2ccccc2c(C)c2c1ccc1ccccc12	x	x	1	79*	-6	26	40*	98*
COc1ccc(Cl)cc1NC(=S)N(CCCN1CCOCC1)Cc1cn(C)c2ccccc12	5	7	0	26	-1	8	x	x
CN(C)C(=S)Nc1ccc(S(=O)(=O)N2CCCCC2)cc1	5	15	2	3	-1	6	x	x
CCN(CC)Cc1ccc(NC(=O)c2sc3cc(Cl)ccc3c2Cl)cc1	4	103*	-2	55*	1	101*	21	x
Cc1nc2ccccc2c(=O)n1/N=C/c1c(O)ccc2oc3c(c12)CCCC3	22	0	0	63*	93*	82*	38	50*
CCOC(=O)c1sc(NC(=O)CSc2nc(-c3ccco3)cc(C(F)(F)F)n2)c(C(=O)OCC)c1C	x	x	3	x	x	x	x	x
O=C(c1ccc(-c2ccccc2)cc1)N1CCN(C(=O)c2ccco2)CC1	-1	-2	0	21	-4	-2	x	x
C/C(=N\N=C(/N)SC1CC(=O)N(c2ccccc2)C1=O)c1cccs1 (stereo unspecified)	2	17	0	22	-3	12	x	x
COc1cccc(C(NC(C)=O)c2ccc3cccnc3c2O)c1 (stereo unspecified)	30	80*	2	82*	82*	58	80*	29
CC(C)(C)NC(=O)C(c1ccncc1)N(C(=O)Cn1nnc(-c2cccs2)n1)C1CCCCC1 (stereo unspecified)	-2	-15	3	-9	1	20	x	x
CC(=O)c1ccccc1NC(=O)c1ccc2c(c1)NC(=O)C(C)S2 (stereo unspecified)	-1	-7	-1	-37	4	4	x	x
COc1ccccc1C(=O)NC(=O)COc1ccc(Cl)cc1Cl	1	2	-1	1	-3	-9	x	x
COc1ccc(S(=O)(=O)N(C)C[C@H]2Oc3c(NC(=O)Nc4ccc(C(F)(F)F)cc4)cccc3C(=O)N([C@H](C)CO)C[C@@H]2C)cc1	x	x	0	52*	13	50	22	x
O=c1[nH]c(/C=C/c2ccccc2Cl)nc2ccccc12	1	-11	0	-61	x	x	x	x
COc1ccc2c(C)nc(Nc3nc(-c4ccccc4)cc(=O)[nH]3)nc2c1	74*	7	2	73*	35	107*	-16	x
O=C(Cc1ccccc1)N/N=C/c1cc(Br)cc(Cl)c1O	97*	114*	22	59*	x	20	68*	29
COc1ccc(S(=O)(=O)Cc2ccc(C(=O)N3CCN(c4cccc(C)c4C)CC3)o2)cc1	6	15	0	63*	x	72	61*	47*
SMILES	SKKanGAS inh	Calb FLC	MPTP inh	Mdm2 MdmX PPI	Beta cell apopt	CSC inhib	Mdm2 MdmX conf	FLuc counter
C=CCn1c(C)cc(C(=O)CN2C(=O)c3ccccc3S2(=O)=O)c1C	x	x	1	74*	2	-8	79*	53*
CC(=O)NC(c1ccccc1)c1nc(-c2ccccc2)cs1 (stereo unspecified)	x	x	0	x	x	x	x	x
COc1ccccc1/C=C\C(=O)NCC(=O)N/N=C/c1cccc(OC)c1O	10	-22	-2	51*	41	72	18	x
O=S(=O)(c1ccc(Cl)nc1)N1CCOCC1	x	x	0	8	-5	-14	x	x
COC(=O)c1cc(S(=O)(=O)NCC2CCN(Cc3ccc(C)cc3)CC2)cn1C	-11	-14	0	-6	-6	17	x	x
CCCNC(=O)c1cc(C2CCCN(S(=O)(=O)c3cccs3)C2)on1 (stereo unspecified)	x	x	-1	x	x	x	x	x
COc1ccc(-c2c[n+](CC(=O)OC3CC(C)CCC3C(C)C)c3n2CCC3)cc1 (stereo unspecified)	-2	88*	0	63*	103*	-2	31	57*
CCCCNC1C(CC)C(CCC)C(C#N)(C#N)C1(C#N)C#N (stereo unspecified)	-19	-4	-17	61*	-14	0	31	56*
COC(=O)c1cc(-c2ccc(OC)c(OC)c2)c2c(=O)[nH]c(=O)n(C)c2n1	37	6	1	50*	-6	0	22	x
CCCCCCCC(=O)Nc1ccc(C(=O)N/N=C/c2cccc([N+](=O)[O-])c2)cc1	9	-1	-1	88*	95*	14	19	x
O=C(NCC1CCCO1)C1CCC(=O)N1Cc1ccccc1Cl (stereo unspecified)	-3	-9	-2	9	-3	11	x	x
COC(=O)c1ccccc1NC(=O)CSc1nc(C)cc(C)n1	-13	0	-1	23	-8	-11	x	x
CCOC(=O)c1[nH]c2c(c1C)C(=O)CC(c1ccc(F)cc1)C2 (stereo unspecified)	-1	4	1	59*	37	60	54*	63*
Fc1cnc(N/N=C/c2ccc(-c3ccc(Br)cc3)o2)nc1N1CCOCC1	14	0	-1	59*	30	28	1	x

Bioassay records: PubChem, several laboratories
